# Reference: the supplement of paper PMC10338343
# ± gives the standard deviation.
# Tests used:
# [1] = tested on: MILI (PIWIL2) piRISC loaded with L1MC piRNA (26 nt); assay: pre-steady-state target cleavage rate (min^-1); guide: L1MC piRNA 5'p-UAACUAAAUACUAUGCAAGCUGUAGG; higher = faster piRNA-guided slicing of the target;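 note: 1 nM active piRISC with 0.1 nM target library at 33 °C single turnover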
# Outline: (§1)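 At 33 °C in HEPES–potassium acetate buffer, a transcribed, DNA-blocked target RNA library […] was exposed for 0–8 or 0–960 min to 1 nM active affinity-purified piRISC carrying a single synthetic guide, with or without 500 nM GTSF1 partner protein. Uncleaved targets were sequenced and normalised to depth and to weakly complementary targets. With three trials pooled and k3 capped at 0.0001 min^-1, a burst-and-steady-state fit produced the pre-steady-state cleavage rate.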
# [2] = tested on: EfPiwi piRISC loaded with L1MC piRNA (26 nt); assay: pre-steady-state target cleavage rate (min^-1); auxiliary factor: 500 nM Ephydatia muelleri Gtsf1; guide: L1MC piRNA 5'p-UAACUAAAUACUAUGCAAGCUGUAGG; MIWI and MILI are mouse PIWI proteins and EfPiwi is from a freshwater sponge; tags in brackets are library labels; higher = faster piRNA-guided slicing of the target
# Outline: as §1
# [3] = auxiliary factor: 500 nM mouse GTSF1
# [4] = auxiliary factor: none (no GTSF1)
Sequence,"pre-steady-state target cleavage rate [1, 3]","pre-steady-state target cleavage rate [1, 4]",pre-steady-state target cleavage rate [2]
UCCUGGAACAGCUCUGCAUAGUAUUUAGUUA,0.268 ± 0.012,0.00871 ± 0.0031,0.0165 ± 0.005
UCCUCGUACAGGUUGCAUAGUAUUUAGUUA,0.249 ± 0.01,0.00988 ± 0.0022,0.0399 ± 0.0088
UCCUGGAUGUGCUUGCAUAGUUUUUAGUUA,0.0127 ± 0.0066,0.00796 ± 0.0026,0.00538 ± 0.0024
UCCUCCUACAGCUGGCAUAGUAUUUAGUUA,0.294 ± 0.02,0.00732 ± 0.0023,0.0728 ± 0.02
UCCUGGUACAGCUUGCCAUAGUAUUUAGUUA,0.224 ± 0.059,0.00532 ± 0.0033,0.0045 ± 0.0021
UCCUGCUACAGCUGUGCAUAGUAUUUAGUUA,0.263 ± 0.025,0.0081 ± 0.0032,0.00927 ± 0.0026
UCCUGGUACAGCUUGCAUAGUAUUUAGUAA,0.283 ± 0.036,0.00667 ± 0.0024,0.0108 ± 0.0041
UCCUCCUACAGCUAGCAUAGUUUUUAGUUA,0.0658 ± 0.011,0.00299 ± 0.0026,0.00442 ± 0.0017
UCCUGGAUGUGCUUGCAUAGUAUUUGGUUA,0.131 ± 0.013,0.01 ± 0.0034,0.00579 ± 0.003
UCCUGGAACAGCUUACAUAGUAUUUAGUUA,0.223 ± 0.018,0.00953 ± 0.0027,0.0502 ± 0.012
UCCUGGAUGUGGUUGCAUAGUUUUUAGUUA,0.0125 ± 0.0086,0.00954 ± 0.0033,0.00827 ± 0.0052
UCCUGGUACAGCUUGCAUAGUAUCUUAGUUA,0.188 ± 0.031,0.00861 ± 0.0033,0.00588 ± 0.0027
UCCUGCUACAGGUUGCAUAGUAUUUAGUAA,0.223 ± 0.024,0.0054 ± 0.0028,0.00478 ± 0.0019
UCCUGGAUCAGCUAGCAUACUAUUUAGUUA,0.0859 ± 0.012,0.00444 ± 0.0019,0.00342 ± 0.0018
UCCUGGAACAGCUAGCAAAGUAUUUAGUUA,0.11 ± 0.013,0.00729 ± 0.002,0.00366 ± 0.0025
UCCUGGAUCAGCUUGCAUGGUAUUUAGUUA,0.285 ± 0.025,0.011 ± 0.0027,0.0193 ± 0.0038

Sequence,"pre-steady-state target cleavage rate [1, 3]","pre-steady-state target cleavage rate [1, 4]",pre-steady-state target cleavage rate [2]
UCCUCCUACAGGUUGCAUAGUAUUUUGUUA,0.137 ± 0.021,0.00378 ± 0.0021,0.00418 ± 0.0015
UCCUGGAUCAGCUACCAUAGUAUUUAGUUA,0.145 ± 0.014,0.00343 ± 0.0016,0.00516 ± 0.0032
UCCUCCUAGAGCUUGCAUAGUAAUUAGUUA,0.264 ± 0.029,0.00317 ± 0.0031,0.011 ± 0.0039
UCCUGGUACAGGUUGCAAAGUAUUUAGUUA,0.117 ± 0.012,0.0143 ± 0.0038,0.00511 ± 0.0028
UCCUGCUACAGCUUGCAUAGUAUUUAGGUUA,0.265 ± 0.042,0.00346 ± 0.0028,0.00526 ± 0.0014
UCCUCCAAGAGCUUGCAUAGUAUUUAGUUA,0.276 ± 0.013,0.007 ± 0.0024,0.0523 ± 0.014
UCCUGCUACAGGUUGCUUAGUAUUUAGUUA,0.227 ± 0.012,0.0118 ± 0.0038,0.0276 ± 0.0074
UCCUGGAACAGCUUGGAUAGUAAUUAGUUA,0.21 ± 0.025,0.00493 ± 0.0022,0.00719 ± 0.0026
UCCUGGAACACCUUGCAUAGUAUUUAGUUA,0.234 ± 0.026,0.00811 ± 0.0025,0.0061 ± 0.0032
UCCUGCUACACGUUGCAUAGUAUUUAGUAA,0.215 ± 0.028,0.00567 ± 0.0021,0.00458 ± 0.0025
UCCUGCUACACCUUGCAUAGUUUUUAGUUA,0.0358 ± 0.01,0.00475 ± 0.0022,0.00395 ± 0.002
UCCUCCUACAGGUUGCAUAGUAUUAAGUUA,0.212 ± 0.027,0.00545 ± 0.0022,0.00576 ± 0.0023
UCCUGCUACAGCUUGCAUAGUAUUUAGUUU [g2:g25:cont:t1U],0.315 ± 0.022,0.0127 ± 0.0035,0.158 ± 0.042
UCCUGCUACAGCUUGCAUUGUAUUUAGUUA,0.248 ± 0.022,0.0081 ± 0.0028,0.00662 ± 0.0024
UCCUGGAUCACUUGCAUAGUAUUUAGUUA,0.214 ± 0.018,0.0066 ± 0.0022,0.0567 ± 0.014
